Measured values taken from PubChem BioAssay.

Experiment: compound effects on multiple myeloma cell viability – MM1S, calcein-AM fluorescence, 48 h, basal, profiling panel (AID 1165); further: test concentration not given here
Conditions: higher = more signal

SMILES | z-score
Cc1ccc(S[C@]2(C(=O)O)CC(=O)N(Cc3cc(C(F)(F)F)cc(C(F)(F)F)c3)[C@@H]2c2ccc(CO)cc2)cc1 | -0.424
CC(C)Cc1ccc(CN2CC[C@@H](NC(=O)Nc3ccccc3)C2)cc1 | -3.11
C=CC1c2cc(O)c(OC)cc2CCN1Cc1cc2c(cc1Br)OCO2 (stereo unspecified) | -3.17
O=C1O[C@H](c2ccccc2)[C@H](c2ccccc2)N2[C@H]1[C@@H](C(=O)N1CCN(c3ncccn3)CC1)[C@]1(C(=O)Nc3ccc(C#CC4(O)CCCCCC4)cc31)[C@H]2c1ccc(OCCO)cc1 | -0.699
COC(=O)C(CC#Cc1ccc2c(c1)[C@]1(C(=O)N2)[C@H](c2ccccc2OCCO)N2[C@H](c3ccccc3)[C@H](c3ccccc3)OC(=O)[C@H]2[C@@H]1C(=O)NC[C@H](O)c1ccccc1)C(=O)OC | -3.38
Cc1ccccc1C(O)C1C=CC2C(=O)N(C)C(=O)C2N1N(c1ccccc1)c1ccccc1 (stereo unspecified) | -0.967
CCC[C@@H]1C[C@@]1(CCC)[C@@H](NC(=O)OCc1ccccc1)c1ccc(-c2ccccc2)cc1 | -0.625
CN(C)C(=O)C1N=C(c2ccc(OCCCO)cc2)N(c2ccccc2)O1 (stereo unspecified) | 0.237
O=C1O[C@H](c2ccccc2)[C@H](c2ccccc2)N2[C@H]1[C@@H](C(=O)O)[C@]1(C(=O)Nc3ccc(C#CC4=CCCCC4)cc31)[C@H]2c1ccc(O)cc1 | -3.14
C=CCOC(=O)[C@H]1[C@@H]2C(=O)O[C@@H](c3ccccc3)[C@@H](c3ccccc3)N2[C@@H](c2ccc(OCCOC(=O)[C@H]3C[C@H]4C(=O)N[C@@H](CCCCNC(C)=O)C(=O)N4[C@H]3c3ccc(O)cc3)cc2)[C@]12C(=O)Nc1ccccc12 | -0.643
CN1C(=O)C2C=CC(C(O)c3cccc4ccccc34)N(N3CCCCC3)C2C1=O (stereo unspecified) | -1.21
C=CCOC(=O)[C@H]1[C@@H]2C(=O)O[C@@H](c3ccccc3)[C@@H](c3ccccc3)N2[C@@H](c2ccc(OCCOC(=O)[C@@H]3C[C@@H]4C(=O)N5CCC[C@H]5C(=O)N4[C@@H]3c3ccc(O)cc3)cc2)[C@]12C(=O)Nc1ccc(I)cc12 | 0.0967
O=C1C2C=CC(C(O)c3ccccc3)N(Nc3ccccc3F)C2C(=O)N1c1ccccc1 (stereo unspecified) | -1.06
CN(C)c1ccc(C(O)C2C=CC3C(=O)N(c4ccccc4)C(=O)C3N2Nc2ccc([N+](=O)[O-])cc2)cc1 (stereo unspecified) | -0.676
[N-]=[N+]=NCc1ccccc1[C@H]1OC(c2ccc(OCCCO)cc2)=N[C@@]1(CCS(=O)(=O)c1ccccc1)C(=O)N1CCCCC1 | -0.133
C=CCOC(=O)[C@H]1[C@@H]2C(=O)O[C@@H](c3ccccc3)[C@@H](c3ccccc3)N2[C@@H](c2ccc(OCCOC(=O)[C@@H]3C[C@@H]4C(=O)N[C@@H](CCCCNC(C)=O)C(=O)N4[C@@H]3c3ccc(O)cc3)cc2)[C@]12C(=O)Nc1ccc(I)cc12 | -1.6
COc1cc2c(cc1OC)CN(C(=O)[C@@H]1[C@H]3C(=O)O[C@H](c4ccccc4)[C@H](c4ccccc4)N3[C@H](c3ccc(OCCO)cc3)[C@@]13C(=O)Nc1ccc(C#CC4(O)CCCCCC4)cc13)CC2 | -0.0788
C=C(/C(=C/C[C@H](OC(C)=O)c1ccccc1OCCO)c1cc(C(=O)OC)ccc1OC)C(C)C | -1.2

SMILES | z-score
CCOC(=O)C[C@H]1[C@H](OC(=O)c2cc3ccccc3oc2=O)[C@@H](NC(=O)c2ccc(-c3ccccc3)cc2)c2cc(OCCCO)ccc2N1C(=O)c1ccc2ccccc2n1 | 0.0181
CN(C)CCCCNC(=O)[C@@H]1C[C@@H]2C(=O)N[C@@H](Cc3ccccc3)C(=O)N2[C@@H]1c1cccc(OCCO)c1 | -0.729
COc1ccc([Si](C)(C)[C@@H]2[C@@H](CCO)O[C@]3(C(=O)N(Cc4ccc(N5CCCCC5=O)cc4)c4ccccc43)[C@H]2C)cc1 | -2.8
COCCOC(=O)N1C(=O)[C@@]2(c3cc(C#CC4=CCCCC4)ccc31)[C@H](c1ccccc1OCCO)N1[C@H](c3ccccc3)[C@H](c3ccccc3)OC(=O)[C@H]1[C@@H]2C(=O)Nc1nc2ccccc2s1 | -2.34
CCCCC(=C=CC[C@@H](O)c1ccccc1OCCO)C[C@@H](O)COCc1ccccc1 | -2.34
Cc1ccc(S[C@]2(C(=O)NCC(F)(F)F)CC(=O)N(Cc3ccccc3)[C@@H]2c2ccc(CO)cc2I)cc1 | -1.84
O=C(NCC(F)(F)F)[C@@H]1c2ccccc2C(=O)N(Cc2cc(F)cc(C(F)(F)F)c2)[C@H]1c1ccc(CO)cc1 | 0.227
C=C(CCCC)/C(=C/C[C@@H](OC(=O)c1ccncc1)c1ccccc1OCCO)c1cnc2ccccc2c1 | -3.2
[N-]=[N+]=Nc1ccccc1C[C@]1(C(=O)N2CCOCC2)N=C(c2ccc(OCCCO)cc2)O[C@H]1c1ccccc1 | -0.35
CCCNC(=O)[C@@H]1c2ccccc2C(=O)N(C(C)C)[C@H]1c1ccc(CO)cc1 | 0.92
O=C1O[C@H](c2ccccc2)[C@H](c2ccccc2)N2[C@H]1[C@@H](C(=O)Nc1nc3ccccc3s1)[C@]1(C(=O)Nc3ccc(C#CC4(O)CCCCCC4)cc31)[C@H]2c1ccccc1OCCO | -3.44
O=C1OCC=C[C@H]2OC34C=CCN(Cn5nnc6ccccc65)C(=O)[C@H]3N(CCCO)C(=O)[C@@H]4[C@@H]12 (stereo partly specified) | 0.266
COC(=O)[C@@]1(Cc2ccccc2)[C@H]2c3cc(C(=O)N(C)C)n(Cc4c(CO)[nH]cc(C)c4=O)c3C[C@H]2CN1C(=O)c1ccccc1 | -0.979
COC(=O)[C@@]1(Cc2ccc(OC)cc2)[C@H]2c3cc(C(=O)N(C)C)n(Cc4ccc(Cl)c(C(F)(F)F)c4)c3C[C@H]2CN1C(=O)c1ccccc1 | -1.93
C=CCNC(=O)[C@H]1[C@@H]2C(=O)O[C@@H](c3ccccc3)[C@@H](c3ccccc3)N2[C@@H](c2ccc(O)cc2)[C@]12C(=O)N(C(=O)OCCOC)c1ccccc12 | -1.79
CCCCCCCCCCC(O)C1C=CC2C(=O)N(C)C(=O)C2N1NC(=O)OC(C)(C)C (stereo unspecified) | -3.91
NC(N)=NCCCn1cc(CNC(=O)[C@@H](N)Cc2ccccc2)nn1 | -0.0334
CCOC(=O)C1CCCCN1 (stereo unspecified) | 0.481
